Source: PubChem BioAssay
PLK1 PBD inh: qHTS for Inhibitors of PLK1-PDB (polo-like kinase 1 - polo-box domain): Primary Screen; Serine/threonine-protein kinase PLK1 (Homo sapiens), P53350; Plk1 PBD binding of FITC phosphopeptide, fluorescence polarization; Potency, µM, for the others: max response, negative = inhibition, usual class: inhibitors; 2.8% of 360,000 active; also: potency is read from the fitted curve at half-maximal effect; series mostly up to about 57 µM; nearly all actives have a fitted effect of over 65% in size
Target sequence (P53350 whole entry, looked up, the tested form may be a part): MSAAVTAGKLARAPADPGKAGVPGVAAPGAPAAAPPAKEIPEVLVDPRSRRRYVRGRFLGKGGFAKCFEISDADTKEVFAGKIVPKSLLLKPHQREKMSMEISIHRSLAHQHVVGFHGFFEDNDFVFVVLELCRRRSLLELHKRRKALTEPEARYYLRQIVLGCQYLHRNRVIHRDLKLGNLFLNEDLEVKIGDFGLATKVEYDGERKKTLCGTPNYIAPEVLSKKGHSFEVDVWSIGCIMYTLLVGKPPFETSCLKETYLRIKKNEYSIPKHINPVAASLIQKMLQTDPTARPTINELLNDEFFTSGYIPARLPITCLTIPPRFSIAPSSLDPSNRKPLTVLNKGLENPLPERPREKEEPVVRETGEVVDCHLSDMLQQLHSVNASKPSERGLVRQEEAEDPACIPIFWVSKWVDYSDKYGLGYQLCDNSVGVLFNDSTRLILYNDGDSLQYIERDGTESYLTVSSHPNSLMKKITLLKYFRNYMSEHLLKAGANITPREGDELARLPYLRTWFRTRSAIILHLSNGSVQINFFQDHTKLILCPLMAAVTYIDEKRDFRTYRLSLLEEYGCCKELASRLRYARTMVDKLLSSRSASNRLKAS
USP1-UAF1 inh: Inhibitors of USP1/UAF1: Primary Screen | Ubiquitin carboxyl-terminal hydrolase 1 (Homo sapiens), O94782 | recombinant USP1/UAF1, Ub-Rhodamine cleavage fluorescence | Potency, µM (top dose mostly 57.1 µM), for inactives: at the highest dose activity change, negative = inhibition, actives largely listed as inhibitors | 0.23% of 390,000 active | AID 743255, 2014; also: potency is read from the fitted curve at half-maximal effect; nearly all actives have a fitted effect of over 60% in size
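USP1/UAF1 complex (1 nM) preincubated 15 min at room temperature with compound, then Ub-Rho substrate (150 nM final) added. Kinetic fluorescence at 480/540 nm over 6 reads at 60 s intervals; 50 mM HEPES pH 7.8, 0.5 mM EDTA, 0.1 mg/ml BSA, 1 mM TCEP, 0.01% Tween-20.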
PI5P4Ka inh: qHTS for Inhibitors of phosphatidylinositol 5-phosphate 4-kinase (PI5P4K) | PI5P4Kalpha enzyme, ADP-Glo luminescence, 60 min; hits give low values | max response, % | 1.2% of 330,000 active; active = max response of -50% or lower; inconclusive = between -30% and -50%; inactive = -30% or higher; also: value at the top dose of about 77 µM
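ADP-Glo luminescence end-point after a 60 min room-temperature kinase reaction. PI5P4Kalpha and substrate in HEPES pH 7.4 buffer with EGTA, 0.1% CHAPS and 5% DMSO; ATP at 5 microM final.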
USP2a inh: qHTS Assay for Inhibitors of Ubiquitin-specific Protease USP2a Using CHOP2 as the Reporter; Ubiquitin carboxyl-terminal hydrolase 2 (Homo sapiens), O75604; USP2 core, Ub-CHOP2 coupled fluorogenic reporter, 485/531; Potency, µM (top dose mostly 38.3 µM), inactives show top-dose activity change, negative = inhibition, actives largely listed as inhibitors; 0.01% of 330,000 active; AID 463254, 2010;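 also: potency is read from the fitted curve at half-maximal effect; plate controls were DMSO wells for no effect and full inhibition by NEM control for full effect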
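Deubiquitinase activity read as fluorescence (485/531 nm) after Ub-CHOP2 cleavage activates the enterokinase reporter on its substrate; USP2 core 10nM, Ub-CHOP2 and substrate 25nM each, 30min compound preincubation then 60min RT; data normalized to NEM, curves fitted.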
WRN helicase inh: qHTS for Inhibitors of WRN Helicase. WRN helicase unwinding, fluorescent forked duplex, kinetic. Bifunctional 3'-5' exonuclease/ATP-dependent helicase WRN (Homo sapiens), Q14191. 0.46% of 360,000 active. Potency, µM (series often up to 114 µM), inactives show top-dose activity change, negative = inhibition, actives largely listed as inhibitors; also: potency is read from the fitted curve at half-maximal effect; nearly all actives have a fitted effect of over 55% in size
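Kinetic red-fluorescence monitoring (525/598 nm) tracks WRN helicase activity after 100 nM fluorophore-quencher forked duplex and 2 mM ATP are added to 20 nM enzyme pretreated 15 min at room temperature with compound.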
Starred values were filed as active, the others as inactive; ? = inconclusive; . = no result given; [ ] = another dose, or the depositor's remark. The list is not random: actives were taken first. Their share in the collection is about 3.3%. Unless noted, calls follow the shape of the dose curve; as a rule, active = well fitted curve in the direction sought with a large enough effect; inconclusive = small, poorly fitted or top-dose-only effect, or another doubt; inactive = no such curve, though single readings can be large; an effect the other way counts as inactive or inconclusive. Unless noted, % is scaled to controls: 0 for no effect and ±100 for the full control effect.

SMILES | PLK1 PBD inh | USP1-UAF1 inh | PI5P4Ka inh | USP2a inh | WRN helicase inh
CCCCNC(=O)CSc1nnc(C)c2c(C)n(-c3ccccc3)nc12 | . | 21% | . | . | .
CN1CCS/C1=C\C=C1/SC(=S)N(CC(=O)O)C1=O | 115% | 25µM* | 5 | ? | -6%
COc1cc(OC)c(NC(=O)Nc2cccc(OCc3cc(=O)n4ccccc4n3)c2)cc1Cl | . | 2% | . | . | .
COc1ccc(-c2nc(CS(=O)CC(=O)NC3CCCC3)c(C)o2)cc1 (centres undefined) | 27µM* | -18% | -8 | 0% | 6%
COc1ccc(-c2cc(C(C)=O)c(C)n2CCC(=O)Nc2cccc(C)c2C)cc1 | . | 2% | . | . | .
CCN(CC)C1=CC(=O)OC12CCCCC2 | 11µM* | -16% | ? | 1% | 9%
O=C(Oc1ccccc1)n1c(=S)oc2ccccc21 | 21µM* | -12% | 0 | 1% | -15%
COc1ccccc1CN(CC(=O)NCC1CCCO1)C(=O)CNS(=O)(=O)c1ccc(C)cc1 (centres undefined) | 30µM* | -17% | 5 | 1% | 6%
COC(=O)CN1C(=O)CSc2ccc(S(=O)(=O)Nc3cccc(Cl)c3C)cc21 | . | -9% | . | . | .
COc1ccc(CNCCC(c2ccc3c(c2)OCO3)c2ccccc2OC)cc1 (centres undefined) | . | -1% | . | . | .
CCCCn1c(SCC(N)=O)nc2sc3c(c2c1=O)CCC3 | -6% | -16% | -18 | 0% | -10%
CCOc1cc(C(=O)NCCc2csc(-c3ccc(C)cc3)n2)cc(OCC)c1OCC | . | -26% | . | . | .
Cn1c(=O)[nH]c(Nc2ccccc2)c([N+](=O)[O-])c1=O | -11% | -13% | -58* | 1% | -3%
CC(C)OC(=O)CSc1nc2ccccc2s1 | ? | -28% | 8 | 1% | 0%
Nc1c(C(=O)N2CCCCC2)sc(=S)n1-c1ccccc1 | 3µM* | -17% | . | 0% | -9%
CSc1cccc(NC(=O)/C=C/c2ccco2)c1 | ? | -23% | -58* | -1% | -11%[11.6 µM]
Cc1ccc(-c2c(C(=O)N3CCN(c4cc(Cl)ccc4C)CC3)oc(=O)c3ccccc23)cc1 | . | -21% | . | . | .
S=c1[nH]nc(-c2cccs2)n1/N=C/c1c(Cl)cccc1Cl | 6.7µM* | -16% | -24 | 5% | -17%
Clc1ccc(-c2csc(N3CCSCC3)n2)cc1 | 24µM* | -25% | 4 | 1% | -3%
O=C(O)COc1ccccc1C1C2C(=O)N(c3ccccc3)C(=O)C2ON1c1ccccc1 (centres undefined) | 24µM* | -16% | ? | 1% | -10%
O=C(Nc1nccs1)C(Br)C(Br)c1ccccc1 (centres undefined) | 0.95µM* | ? | -7 | 1% | -32%
CC(=O)NC1Sc2ccccc2N=C1c1ccccc1 (centres undefined) | 19µM* | -13% | ? | 0% | -15%
CCOC(=O)c1nnn(C(CC)C(=O)Nc2ccc(F)cc2)c1C(=O)OCC (centres undefined) | . | -6% | . | . | .
CCn1c(SCC(=O)Nc2nc(-c3ccccc3)cs2)nc2c1c(=O)n(C)c(=O)n2C | 4% | -10% | -1 | 1% | -3%
CCOc1ccc(NC(=O)CSc2nnc(CC)c(CC)n2)cc1 | . | -11% | . | . | .
SMILES | PLK1 PBD inh | USP1-UAF1 inh | PI5P4Ka inh | USP2a inh | WRN helicase inh
CCOc1ccc(C(=O)OCc2cc(=O)n3nc(C4CCCCC4)sc3n2)cc1 | . | -17% | . | . | .
COc1cc(C(=O)NC2CCN(CC(=O)Nc3cccc(C)c3C)CC2)cc(OC)c1OC | 27µM* | -19% | -10 | 0% | 19%
COc1ccccc1/C=C/C=N/n1c(-c2cc(-c3ccccc3)n[nH]2)n[nH]c1=S | -19% | -6% | -52* | 0% | ?
COc1ccc(-c2oc3ccccc3c2C(=O)OCc2ccccc2)cc1 | 24µM* | -36% | 19 | -2% | -1%
CC(/C=C/c1ccco1)=N/NC(=O)Cc1cccs1 | -19% | -22% | -52* | 1% | ?
O=C1c2ccccc2C(=O)N1CCc1ccccc1 | 27µM* | -9% | -12 | . | -16%
COc1ccc(NC(=O)c2cc(S(=O)(=O)NCCC3=CCCCC3)ccc2F)cc1 | . | -18% | . | . | .
CCc1ccc(NC(=O)[C@H](NC(=O)[C@@H]2Cc3ccccc3CN2)c2ccccc2)cc1 | 30µM* | -15% | -1 | -5% | -7%
O=C1NC(=S)S/C1=C/c1ccc(N2CCOCC2)o1 | 57% | ? | -53* | 3% | 25µM*
COC(=O)c1cccc(Cn2nc(C)c([N+](=O)[O-])c2C)c1 | 21µM* | -1% | -9 | -7% | 6%
CCn1ncc(/C=C2/SC(=S)NC2=O)c1C | -4% | -14% | -66* | 0% | 1%
O=C(NC(=S)Nc1ccc(S(=O)(=O)Nc2ncccn2)cc1)c1ccc(Br)cc1 | 11µM* | ? | -9 | 0% | 9%
C#CCOc1ccc(C2C(C(=O)OC)=C(C)NC3=C2C(=O)c2ccccc23)cc1OCC (centres undefined) | . | -24% | . | . | .
COc1ccc(OC)c(NC(=O)N2CCC(CN3CCCCC3)CC2)c1 | . | 10% | . | . | .
COc1cccc(NC(=O)c2sc3nc(C)c(C(=O)Nc4ccc(C)cc4C)c(-c4ccco4)c3c2N)c1 | . | 35µM* | . | . | .
Cc1ccc(/C=C/C(=O)Nc2ccncc2)o1 | -20% | -3% | -20 | 3% | -6%
Cn1c(N)c(C#N)c2c(c1=S)COC(C)(C)C2 | -8% | -6% | 8 | 0% | 0%
CCC(C)NC(=O)Cn1ccc2cc(S(=O)(=O)N3CCCCC3)ccc21 (centres undefined) | . | 3% | . | . | .
O=C(O)CC(NS(=O)(=O)c1ccc(Cl)s1)c1ccccc1 (centres undefined) | . | -5% | . | . | .
Cc1cccc(/C=C/C(=O)c2cc(Br)ccc(=O)c2O)c1 | 21µM* | ? | ? | -2% | ?
COc1ccc(/C=N/N2C(=O)CSC2=S)cc1 | -28% | ? | . | . | -10%
CCOc1ccc(OCC)c(NC(=O)C2CCN(S(=O)(=O)c3c(C)[nH]c(=O)[nH]c3=O)CC2)c1 | 17µM* | -24% | -19 | 0% | 6%[57.1 µM]
